# Screen size: about 400,000 compounds; about 13,000 (3.2%) were called active. A call without a number means that no potency is given here. Inconclusive results (about 18%) are left out. The call rests on the fitted dose curve; in most records, active means well fitted cell-killing curve with a large enough effect; inconclusive means small, poorly fitted or top-dose-only effect, or effect the other way; inactive means flat fitted curve, though single readings scatter. For the sample, actives were picked, then their nearest neighbours and some compounds at random.
# Assay: qHTS assay for MDR1-selective chemotherapeutics: Primary screen using the drug-selected MDR subline cells KB-V1; further: nearly all actives have a fitted effect of over 60% in size
# Details: KB-V1 MDR cells viability, CellTiter-Glo, 72 h; series mostly up to 46.1 µM
# Procedure, shortened: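 Cytotoxicity toward P-gp-expressing KB-V1 cells was determined as loss of CellTiter-Glo luminescence after 72 h at 37 degrees C. Compounds were tested in quantitative HTS format across a concentration range, with curves fitted to normalized data.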
# Potency means the concentration at half of the fitted maximal effect.
row,SMILES,Potency
1,COc1ccc(C(O)c2nc(-c3ccc4c(c3)OCO4)cs2)cc1 (centres undefined),inactive
2,O=C1c2ccccc2C(=O)N1CCCCCCN1C(=O)c2ccccc2C1=O,inactive
3,O=C(NC(Nc1nc2ccc([N+](=O)[O-])cc2s1)(C(F)(F)F)C(F)(F)F)c1ccccc1,0.517 µM (active)
4,COc1ccc(CCNC(=O)Cn2c(=O)n(-c3ccccc3)c(=O)c3c(C)c(C)sc32)cc1OC,inactive
5,Cc1cccc(NC(=O)C2CCN(C(=O)NC3CCCCC3)CC2)c1,inactive
6,Nc1nc2c(ncn2[C@@H]2O[C@H](CNCc3ccc(OCCCN4CCOCC4)cc3)[C@@H](O)[C@H]2O)c(=O)[nH]1,inactive
7,COc1ccc(-c2[nH][nH]c(=O)c2NC(=O)c2ccc([N+](=O)[O-])cc2)cc1,inactive
8,COc1ccc(-n2nnnc2SCc2nc(N)nc(N3CCOCC3)n2)cc1,inactive
9,COc1ccc(-c2nn(-c3ccccc3)cc2/C=N/Nc2ccccn2)cc1OC,3.66 µM (active)
10,COc1cccc(-c2nnc(SCC(=O)N3CCC(C)CC3)o2)c1,inactive
11,CNC(=O)c1ccc(-c2nc(CN3CCc4ccccc43)c(C)o2)cc1,inactive
12,O=C(CSc1nc2cccc(F)c2c(=O)n1-c1ccccc1)Nc1ccc2c(c1)CCC2,inactive
13,O=C(N[C@H]1CC[C@H](CC(=O)N2CCCCC2)O[C@@H]1CO)c1cccc(F)c1,inactive
14,Nc1ccc(/C=C/c2ccnc3ccccc23)c([N+](=O)[O-])c1,inactive
15,Nc1ncnc2c1ncn2[C@@H]1O[C@H](C(=O)NCC(F)(F)F)[C@@H](O)[C@H]1O,inactive
16,Cc1cccc(N=C2NC(=O)/C(=C/c3cn(C)c4ccccc34)S2)c1,14.6 µM (active)
17,C[C@H]1CN([C@@H](C)CO)C(=O)CCCn2cc(nn2)CO[C@@H]1CN(C)S(=O)(=O)c1cccc(C#N)c1,inactive
18,O=C(CN1CCOCC1)N1CCCc2c1c(=O)oc1ccc(OCc3ccccc3)cc21,18.4 µM (active)
19,CCCCC[C@@H]1C=C(C(=O)OCC)[C@H](c2ccccc2)N1S(=O)(=O)c1ccc(C)cc1,inactive
20,Cc1cccc2cc(CN(Cc3cccs3)C(=S)NCc3ccco3)c(=O)[nH]c12,3.66 µM (active)
21,COC(=O)[C@]12CCCCC=C1N(Cc1cccc3ccccc13)C(=O)[C@H](CC(=O)N1CCOCC1)C2,inactive
22,O=S(=O)(c1ccc(SCc2ccccc2)nc1)N1CCCCCC1,inactive

row,SMILES,Potency
1,CC(=O)Nc1ccc2nc(SCCOc3cc(C)cc(C)c3)sc2c1,inactive
2,COc1ccc(S(=O)(=O)N/N=C\c2ccc(OC)c(COc3ccc(C)cc3[N+](=O)[O-])c2)cc1,inactive
3,COc1ccc(/C=C/C(=O)c2cc(Br)ccc(=O)c2O)cc1,14.6 µM (active)
4,CCC(C(=O)Nc1cccc(Cl)c1C)n1nc(-c2ccc(C)cc2)ccc1=O (centres undefined),inactive
5,COC(=O)[C@@]1(Sc2ccc(C)cc2)CC(=O)N(c2cccc(SC)c2)[C@@H]1c1ccccc1,20.6 µM (active)
6,O=C(NCc1ccccn1)[C@@H]1CCCN1C(=O)[C@@H]1CCCN1C(=O)c1ccccc1,inactive
7,CN(C)c1ccc(/C=C/C=C/c2ccnc3ccccc23)cc1,6.51 µM (active)
8,CCC(=O)N(CCc1ccccc1)Cc1cc2cc(C)ccc2[nH]c1=O,inactive
9,CCOc1cccc(-c2nnc(SCC(=O)NC3CC3)n2C)c1,inactive
10,CC1(C(=O)NS(=O)(=O)C2CC2)CCCN(C(=O)CSc2ccccc2)C1 (centres undefined),inactive
11,Nc1ncnc2c1ncn2[C@@H]1O[C@H](C(=O)N2CCCN(Cc3ccccc3F)CC2)[C@@H](O)[C@H]1O,inactive
12,CC(C)CCNC(=O)c1[nH]c(C(F)(F)F)nc1-c1ccccc1,inactive
13,CN(CC(=O)Nc1ccc(F)cc1)CC(=O)Nc1ccc(Cl)c(S(=O)(=O)N2CCOCC2)c1,inactive
14,CC1(C(=O)Nc2ccc3c(c2)OCCO3)CN(S(C)(=O)=O)CC(=O)N1Cc1cccc(F)c1 (centres undefined),inactive
15,O=C(CN1CCN(S(=O)(=O)c2ccc(Cl)s2)CC1)N1CCCCC1,inactive
16,COc1ccccc1CNC(=O)c1cc(=O)c2ccccc2o1,inactive
17,Cc1ccc(Cn2c(=O)n(-c3ccc(C)cc3)c(=O)c3c2c2cc(C)ccc2n3C)cc1,inactive
18,COc1ccc(-c2cc(NCc3ccc(F)cc3)n3cnnc3n2)cc1,inactive
19,CCc1nc2ccccc2c(C(=O)NCc2ccc(OC)cc2)c1C,inactive
20,Cc1ccc(NC(=O)CN(C)Cc2ccc(F)cc2)c([N+](=O)[O-])c1,9.2 µM (active)
21,O=C(CSc1nnc(-c2cccs2)n1Cc1ccccc1)N1CCc2ccccc2C1,inactive
22,CCNC(=S)Nc1ccc2c(c1)c(=O)n(C)n2Cc1ccc(Cl)cc1,inactive

row,SMILES,Potency
1,CC(=O)Nc1ccc(NC(=O)[C@@H](NC(=O)c2cccc(C)c2)C(C)C)cc1,inactive
2,CCCCCCN1C[C@@H](O)[C@H](n2cc(COC(=O)c3ccccc3)nn2)C[C@@H]1c1ccc(Cl)cc1,inactive
3,CCCCCCN1CCN(C2CN(Cc3cn(CCCCCC)nn3)S(=O)(=O)C2)CC1 (centres undefined),inactive
4,C[C@H](CO)N1C[C@H](C)[C@H](CN(C)C(=O)Nc2ccc3c(c2)OCO3)Oc2ncc(Br)cc2C1=O,inactive
5,Nc1cccc(-c2cncc(N3CCN(Cc4ccccn4)CC3)n2)c1,inactive
6,COc1ccc(C2C(=O)N(C3CCCCC3)CC(=O)N2Cc2ccccc2Cl)cc1OC (centres undefined),inactive
7,N#Cc1cnn2cc(CCN3CCOCC3)c(-c3ccc(F)cc3)nc12,inactive
8,CCCCCCCCN1C(=O)[C@H](CC(=O)NCC23CC4CC(CC(C4)C2)C3)C[C@@]2(C(=O)OC)CCCCC=C12,inactive
9,Cc1cc([N+](=O)[O-])ccc1NS(=O)(=O)c1ccccc1,inactive
10,CCOC(=O)C1=C(c2ccccc2)Nc2ncnn2C1c1ccc(Cl)cc1 (centres undefined),inactive
11,CCOC(=O)c1c(NC(=O)COC(=O)c2ccc(S(=O)(=O)C(F)F)cc2)sc(C(=O)N(C)C)c1C,inactive
12,CCCCCNC(=O)C(c1ccc(OC)cc1)n1c(=O)c(-c2ccccc2)nc2ccccc21 (centres undefined),inactive
13,O=C(NCCC1CCCCN1S(=O)(=O)c1cccs1)C(=O)Nc1ccc(F)cc1F (centres undefined),14.6 µM (active)
14,c1ccc(-c2nnc(SCc3nc4ccccc4[nH]3)o2)cc1,20.6 µM (active)
15,Cc1ccc(-c2noc(CSc3nnc(-c4ccc(Cl)cc4)n3C)n2)cc1,inactive
16,Cc1cccc(-n2c(N)c(C(=O)N3CCN(C)CC3)sc2=S)c1,inactive
17,O=C(Nc1ccccn1)C1CCN(S(=O)(=O)c2ccccc2)CC1,18.4 µM (active)
18,COC(=O)c1c(C)oc2ccc(N(C(=O)Oc3ccccc3)S(=O)(=O)c3ccccc3)cc12,2.91 µM (active)
19,C[C@H]1CN([C@@H](C)CO)S(=O)(=O)c2ccc(Br)cc2O[C@H]1CN(C)C(=O)c1cnccn1,inactive
20,CN(CC(=O)Nc1cccc(F)c1)C(=O)C1=COCCO1,inactive
